This note sets out measurements from PubChem BioAssay AID1220 (Sanford-Burnham Center for Chemical Genomics, 2008).

Structures are written as SMILES. Screen size: about 190,000 compounds; about 1,300 (0.68%) were called active. The sample as a whole holds a higher share of actives than the screen did. Unmarked numbers belong to inactive results. No stated cut-off is given here; in the data, active means inhibition above about 50%; inactive means the rest.

This assay deals with Mannose-6-phosphate isomerase (Homo sapiens) (UniProt P34949). Kind of assay: human PMI inhibitors, high substrate, primary screen, biochemical, fluorescence intensity, high mannose 6-phosphate (AID 1220). The conditions noted are these: recombinant PMI enzyme, coupled fluorescence intensity; at 20 µM; active compounds read high.
Chain of Mannose-6-phosphate isomerase (Homo sapiens) (P34949 whole entry, looked up): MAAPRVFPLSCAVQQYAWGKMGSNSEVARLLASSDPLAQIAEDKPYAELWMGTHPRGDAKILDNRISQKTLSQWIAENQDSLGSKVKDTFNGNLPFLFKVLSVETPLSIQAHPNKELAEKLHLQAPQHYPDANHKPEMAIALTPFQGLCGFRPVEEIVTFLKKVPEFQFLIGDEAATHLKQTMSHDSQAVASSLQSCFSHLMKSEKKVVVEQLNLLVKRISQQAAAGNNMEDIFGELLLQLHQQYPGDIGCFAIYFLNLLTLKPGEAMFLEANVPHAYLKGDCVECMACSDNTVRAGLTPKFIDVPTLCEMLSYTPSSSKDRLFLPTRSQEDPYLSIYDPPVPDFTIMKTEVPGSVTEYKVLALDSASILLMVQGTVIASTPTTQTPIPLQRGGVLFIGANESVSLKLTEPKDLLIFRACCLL
With `CC(C)CNC(=O)COC(=O)c1cc(S(=O)(=O)N(C)C)ccc1N1CCCC1`, the inhibition was 4.7%.

Take `COc1ccc(OCCNc2cc(N3CCOCC3)ccc2[N+](=O)[O-])cc1`: the inhibition is 5.4%.

Take `OCCCNC(=S)Nc1ccc2nccnc2c1`: the inhibition was 53.9% (active).

For `CC(C)c1ccc(C(=O)CSc2n[nH]c(-c3ccncc3)n2)cc1`, the inhibition was 4.3%.

For `COc1cc(SC)ccc1C(=O)N1CCN(c2ccccc2)CC1`, the inhibition was 5.9%.

Turning to `COc1cccc(CN2CCN(Cc3[nH]c4ccccc4c3C)CC2CCO)c1` (stereo not drawn), the inhibition is -0.2%.

As to `CC1CCC(C(C)C)C(OC(=O)COC(=O)c2cc(O)ccc2N)C1` (stereo not drawn), the inhibition was 59.5% (active).

Turning to `O=C(CNc1cccc2ccccc12)c1ccc([N+](=O)[O-])cc1`, the inhibition is 57.5% (active).

In the case of `c1ccc2c(NCCCN3CCOCC3)c3ccccc3nc2c1`, the inhibition was 8.7%.

With `O=c1c2ccccc2ncn1Cc1cccc2ccccc12`, the inhibition is 7.1%.

With `Nc1ccccc1Nc1cc(-c2ccccc2)[nH]n1`, the inhibition was 28%.

On to `CCOC(=O)CSc1[nH]c2cc(OC)ccc2c1[N+](=O)[O-]`, for which the inhibition is 9.3%.

`CC(C)OCCCNC(=O)c1ccc(N(C)S(C)(=O)=O)cc1`: the inhibition is 6.8%.

With `O=C(NNC(=S)Nc1ccccc1)c1ccc2ncccc2c1`, the inhibition is -9.6%.

For the compound `COc1ccc(S(=O)(=O)NNC(=O)C2CC(c3cccnc3)=NO2)cc1` (stereo not drawn), the inhibition is -11%.

As to `CCSc1nnc(-c2ccccc2N)c(=O)[nH]1`, the inhibition is -2%.

In the case of `CCOC(=O)c1c(-c2cccc([N+](=O)[O-])c2)csc1NC(=O)C1CCCCC1`, the inhibition was 24%.

With `CCC(C)(C(=O)NC1CCCC1)N(Cc1cccs1)C(=O)c1ccccn1` (stereo not drawn), the inhibition is 59.3% (active).

Consider `CC1(C)CC(=O)c2cnc3c(C#N)cnn3c2C1`, for which the inhibition was 6.6%.

For the compound `COc1cccc(NC(=O)N2CCCC2C(=O)Nc2ccc3c(c2)OCCO3)c1` (stereo not drawn), the inhibition was 7%.

For `CCc1ccc2c(c1)C(c1cccs1)=NNC(c1cccnc1)=N2`, the inhibition was 3.3%.

For `Cc1cc(C)nc(SCCn2c(N3CCC(C)CC3)nc3c2c(=O)n(C)c(=O)n3C)n1`, the inhibition was 12.2%.

With `COC(=O)c1cccc(NC(=S)N2CCCCC2)c1`, the inhibition is -3.2%.

In the case of `Oc1cc2c(cc1C(c1ccc(Cl)c(Cl)c1)N1CCCC1)OCO2` (stereo not drawn), the inhibition is 59.9% (active).

For the compound `CCCCn1c(NS(=O)(=O)c2ccccc2)c(S(=O)(=O)c2ccc(C)cc2)c2nc3ccccc3nc21`, the inhibition is 57.6% (active).

On to `N#CC(C#N)=C1c2cc(S(N)(=O)=O)ccc2-c2ccc(S(N)(=O)=O)cc21`, for which the inhibition was 57.5% (active).

Consider `O=C(Oc1ccc2ccc(=O)oc2c1)C1CCCCC1`, for which the inhibition is -2.5%.

Regarding `CC1(C)CC(=O)C(C=Nc2ccc(N)cc2)=C(O)C1`, the inhibition was 33.3%.

For `CSc1nsc(/C=C/Nc2ccc(C)c(C)c2)c1C#N`, the inhibition is 40.1%.

With `COc1ccc(C2CC(=O)N3CN(c4ccc(C)c(Cl)c4)CSC3=C2C#N)cc1` (stereo not drawn), the inhibition was 19.1%.

For `CCOC(=O)/C(C#N)=C1/SC(CC)C(=O)N1c1ccc(C)cc1` (stereo not drawn), the inhibition is -25%.

Turning to `C[C@@H]1NC(=O)[C@H](CCCN=C(N)N)NC(=O)c2cc([N+](=O)[O-])cc(I)c2OCC[C@@H](C(N)=O)NC1=O`, the inhibition was -20.7%.

For the compound `COc1ccc(OCC(=O)Nc2ccc3c(c2)nc2n3CCSC2)cc1`, the inhibition was 7.8%.

For the compound `CCN(CC)c1ccc(/C=N/Nc2cccc(C)c2)c(O)c1`, the inhibition was -62.5%.

Consider `Cc1cc(N2CCN(C)CC2)nc2ccc(NC(=S)N3CCN(c4ccc(Cl)cc4)CC3)cc12`, for which the inhibition was 41.7%.

As to `Cc1noc(C)c1COC(=O)CNC(=O)c1cccc(F)c1`, the inhibition was -11.8%.

Regarding `Cc1cccc(N2CCN(C(=S)Nc3ccc4nc(N5CCOCC5)cc(C)c4c3)CC2C)c1` (stereo not drawn), the inhibition is 51.9% (active).

Take `Cc1ccc(C)c(N2CCN(C(=S)Nc3ccc4nc(N5CCN(C)CC5)cc(C)c4c3)CC2)c1`: the inhibition was 24.4%.

As to `NC(=O)C1=C[C@@H](c2ccc(Br)cc2)C[C@@H](OCc2ccc(CO)cc2)O1`, the inhibition was 27.4%.

On to `Cc1ccc(Cl)cc1NC(=O)C1CCCN(S(=O)(=O)c2c(C)noc2C)C1` (stereo not drawn), for which the inhibition was 50.2% (active).

`O=C(OCc1c(F)cccc1Cl)c1cnccn1`: the inhibition was 11.3%.

Take `Cc1ccc(S(=O)(=O)Nc2ccc(O)c3ncccc23)cc1`: the inhibition is 27.9%.

`O=C1CC(c2ccc(F)cc2)CC2=C1C=Nc1ccccc1N2` (stereo not drawn): the inhibition was -4.8%.

On to `CCCn1c(C)cc(C)c(C#N)c1=O`, for which the inhibition is -3.4%.

For the compound `Cc1ccc2cc(S(=O)(=O)NCCCN3CCOCC3)ccc2c1`, the inhibition was 4.1%.

With `Cc1c2c(nc3c(C(=O)NC4CC4)cnn13)CCCC2`, the inhibition is -0.9%.

For the compound `CCOC(=O)N1CCC(NC(=O)c2ccc3c(c2)N(C)CCS3)CC1`, the inhibition was 55.2% (active).

`CC1Oc2ccccc2N(CC(=O)NCc2cccs2)C1=O` (stereo not drawn): the inhibition is 5.4%.

Turning to `O=C(CSc1nnc(-c2cccs2)n1-c1ccccc1)c1ccc2c(c1)OCCO2`, the inhibition is 6.2%.

As for `CCCCCCNS(=O)(=O)c1ccc(OC)c(OC)c1`, the inhibition is 5.6%.

With `Cc1cccc(NCC(=O)c2c(N)n(C)c(=O)n(C)c2=O)c1C`, the inhibition was 59% (active).

As for `Cc1cc(NC(=O)CCC(=O)N(CC(=O)NCC2CCCO2)Cc2ccc(F)cc2)no1` (stereo not drawn), the inhibition is -6.3%.

Take `CN1C(=O)/C(=C/C=C2\SCCN2C)SC1=S`: the inhibition is 29.3%.

Take `CSc1cccc(NC(=O)C2CCN(S(C)(=O)=O)CC2)c1`: the inhibition is 5.6%.

Turning to `CCN(CC)S(=O)(=O)c1cccc(C(=O)OCC(=O)NC(C)c2ccccc2)c1` (stereo not drawn), the inhibition was -2.8%.

For `Oc1ccc(NCc2ccccc2OCc2ccccc2)cc1`, the inhibition is 47.7%.

For the compound `COCCCNC(=S)Nc1ccc(C)cc1[N+](=O)[O-]`, the inhibition is 5.7%.

Regarding `COc1ccc(N2CC(O)=C(c3nc(-c4ccc(F)cc4)cs3)C2=N)cc1Cl`, the inhibition was -5.1%.

In the case of `CCOC(=O)c1cc(-c2ccc(C)cc2)n(CCC(=O)NCCN(C)C)c1C`, the inhibition was 5.6%.

As to `CN(C)c1ccc2c(c1)OC(N)=C(C#N)C2c1cccc(F)c1` (stereo not drawn), the inhibition was 25.2%.

For the compound `O=C(CSCc1ccc(Cl)cc1)NCCSCc1ccco1`, the inhibition is 4%.

In the case of `CCOC(=O)C(NC(=O)Nc1ccccc1)(OCC)C(F)(F)F` (stereo not drawn), the inhibition is 5.2%.

Consider `Nc1ccc(NC(=O)c2ccco2)c(Cl)c1`, for which the inhibition was -1.2%.
